Data: PubChem BioAssay (NCATS)
Records with an inconclusive call do not appear. Values without a mark were called inactive. Active and inactive are the calls of the source. The call rests on the fitted dose curve; in most records, active means well fitted cell-killing curve with a large enough effect; inconclusive means small, poorly fitted or top-dose-only effect, or effect the other way; inactive means flat fitted curve, though single readings scatter.

Assay: qHTS of pediatric cancer cell lines to identify multiple opportunities for drug repurposing: Confirmatory screen for control Hh wild type fibroblast cells (AID 1347121); further: nearly all actives have a fitted effect of over 70% in size
Conditions: viability qHTS; series mostly up to 45.9 µM; activity, negative = cytotoxic: at the top concentration
Excerpt: Drug repurposing or repositioning has been offered as a strategy for drug development in oncology programs. This approach has special potential for childhood cancers and other rare or orphan diseases, where the expected return on new drug development has been a disincentive to pharmaceuticals.
In this project we exploit the poly-pharmacology of drugs to discover new indications via phenotypic screening of a panel of 19 well-characterized cell lines derived from solid tumors seen in children and adolescents. The goal is to identify approved drugs with previously unrecognized anticancer properties that has the potential to reveal new mechanisms and biological processes involved in carcinogenesis or drug resistance. We employed a titration-based paradigm (quantitative high-throughput screening or qHTS), where all compounds were tested at multiple concentrations for their effect on cell viability. Concentration-response curves (CRCs) were derived directly from the primary screen, and both potency and efficacy values were used to identify compounds with robust bioactivity profiles. We screened the NIH Chemical Genomics Center (NCGC) Pharmaceutical Collection (NPC) and Mechanism Interrogation Plate (MIPE) small molecule collections of approved and investigational compounds against these cell lines; and measured metabolically active cells after 48 hours of compound treatment as a proxy for cell viability.
Assay Submitter: Nathalia J. Martinez, National Center for Advancing Translational Sciences, National Institutes of Health, Rockville, MD, USA; email: natalia.martinez@nih.gov
[1] Shen, M et al. Quantitative high-throughput phenotypic screening of pediatric cancer cell lines identifies multiple opportunities for drug repurposing. Oncotarget 2017 Dec 19;9(4):4758-4772. PMID 29435139.
The cells were obtained from University of North Carolina (UNC), Pediatric Preclinical Testing Program (PPT), and Coriell Institute (CI).
qHTS cell viability assay:
Cells were assayed in growth media at a density of 500-1,000 cells/well. Five microliters of cells were dispensed into 1,536-well, white, solid-bottom, TC-treated plates (Greiner Bio One) using a multidrop dispenser and incubated at 37 degrees C, 5% CO2, under a humidified atmosphere for 5 hours. Twenty-three nanoliters of compounds and controls (neutral control DMSO or positive control bortezomib at final concentration of 2.3 µM) were subsequently transferred by Kalypsys pintool. For primary screens, the MIPE collection was tested at 11-point dilutions (final concentrations range from 0.78 nM to 46 µM) and the NPC collection at 8-point dilutions (final concentrations range from 0.59 nM to 46 µM). Compounds tested in follow-up screens were assayed at 11-point dilutions. Cells were incubated for 48 hours, followed by addition of 3 µL of CellTiter-Glo (Promega). After a 15 min incubation at room temperature, samples were analyzed for luminescence intensity using a ViewLux High-throughput CCD imager equipped with clear filters.
Potency means the concentration at half of the fitted maximal effect.

Row | Compound | Potency | activity, negative = cytotoxic
1 | C=CC(=O)Nc1cc2c(Nc3ccc(F)c(Cl)c3)ncnc2cc1C#CC(C)(C)N1CCN(C)CC1 | 19.1 µM (active) | –
2 | COc1ccc(-c2cc3c(C)nc(N)nc3n(C3CCC(OCCO)CC3)c2=O)cn1 (stereo not given) | – | 8.73%
3 | CC(C)c1cc(C(=O)N2Cc3ccc(CN4CCN(C)CC4)cc3C2)c(O)cc1O | – | 3.25%
4 | CCOc1cc2ncc(C#N)c(Nc3ccc(F)c(Cl)c3)c2cc1NC(=O)C=CCN(C)C | – | 11.2%
5 | Cc1[nH]nc2ccc(-c3cncc(OC[C@@H](N)Cc4ccccc4)c3)cc12 | 23.3 µM (active) | –
6 | COc1cc2c(NC3CCN(C(C)C)CC3)nc(C3CCCCC3)nc2cc1OCCCN1CCCC1 | – | -6.99%
7 | COc1cc2c(Oc3ccc(NC(=O)C4(C(=O)Nc5ccc(F)cc5)CC4)cc3F)ccnc2cc1OCCCN1CCOCC1 | 20.8 µM (active) | –
8 | O=C(NC1CCNCC1)c1[nH]ncc1NC(=O)c1c(Cl)cccc1Cl | – | -14.5% [at 95.5 µM]
9 | C=CC(=O)Nc1cccc(Oc2nc(Nc3ccc(N4CCN(C)CC4)cc3OC)ncc2Cl)c1 | – | -26.3%
10 | CCN1CCN(Cc2ccc(-c3cc4c(N[C@H](C)c5ccccc5)ncnc4[nH]3)cc2)CC1 | 42.7 µM (active) | –
11 | Cc1cn2c(-c3cn[nH]c3)cnc2c(Nc2ccc(C(=O)N3CCNCC3)cc2F)n1 | – | -13.6%
12 | C#Cc1cccc(Nc2ncnc3cc(OC)c(OCCCCCCC(=O)NO)cc23)c1 | 10.7 µM (active) | –
13 | O=C(O)c1ccc2cc(-c3ccc(O)c(C45CC6CC(CC(C6)C4)C5)c3)ccc2c1 | – | 3.6%
14 | Cc1ccc(-c2ncn(-c3ccc(Nc4nccc(-c5cccc(N6CCOCC6)c5)n4)cc3)n2)cn1 | – | 8.36% [at 95.5 µM]
15 | CCNC(=O)Nc1ccc2ncc(Nc3ccc(C)cc3)nc2n1 | – | 10.1%
16 | CC(C)(C)c1cnc(CSc2cnc(NC(=O)C3CCNCC3)s2)o1 | – | -4.62%
17 | CN[C@H]1CCc2cc(OC)c(OC)c(OC)c2-c2ccc(OC)c(=O)cc21 | – | -2.68%
18 | C[C@@H](Oc1cc(-n2cnc3ccc(CN4CCN(C)CC4)cc32)sc1C(N)=O)c1ccccc1C(F)(F)F | 42.7 µM (active) | –
19 | NC(=O)c1cccc2cn(-c3ccc([C@@H]4CCCNC4)cc3)nc12 | – | 1.07%
20 | CNC(=O)c1ccccc1Nc1nc(Nc2ccc(N3CCOCC3)cc2OC)ncc1Cl | – | -19.1%

Row | Compound | Potency | activity, negative = cytotoxic
21 | COc1ccc(C=Cc2cc(OC)c(OC)c(OC)c2)cc1O | – | -14.7%
22 | COc1cccc(Nc2c(C(N)=O)cnc3c(C)cc(S(=O)(=O)c4cccc(C(=O)N(C)C)c4)cc23)c1 | – | -4.06% [at 29.6 µM]
23 | Cc1ccc(NC(=O)C2(c3ccc4c(c3)OC(F)(F)O4)CC2)nc1-c1cccc(C(=O)O)c1 | – | 8.2%
24 | CNC(=O)CN1CCC(Oc2cc3c(Nc4cccc(Cl)c4F)ncnc3cc2OC)CC1 | – | 7.31%
25 | C=C1C(=CC=C2CCC[C@]3(C)[C@@H]([C@H](C)C=C[C@H](C)C(C)C)CC[C@@H]23)C[C@@H](O)C[C@@H]1O | – | 10.7%
26 | CC=CC1=C(C(=O)O)N2C(=O)[C@H](NC(=O)[C@H](N)c3ccc(O)cc3)[C@@H]2SC1 | – | 6.28%
27 | Cc1cc(Nc2cc(NC(=O)c3c(Cl)cccc3Cl)ccn2)nc(N)n1 | 20.8 µM (active) | –
28 | CC=C1NC(=O)[C@H]2CSSCCC=C[C@H](CC(=O)N[C@H](C(C)C)C(=O)N2)OC(=O)[C@H](C(C)C)NC1=O | – | 10.9%
29 | CCC(=C(c1ccccc1)c1ccc(OCCN(C)C)cc1)c1ccccc1 | – | 2%
30 | Cc1ccc2nc(NC(=O)CSc3nc4c(c(=O)n3-c3ccccc3)SCC4)sc2c1 | 14.7 µM (active) | –
31 | O=C(C=Cc1cccnc1)NCCCCC1CCN(C(=O)c2ccccc2)CC1 | – | 9.09%
32 | CC1=C(CO)C(=O)O[C@@H]([C@@H](C)[C@H]2CC[C@H]3[C@@H]4C[C@H]5O[C@]56[C@@H](O)C=CC(=O)[C@]6(C)[C@@H]4CC[C@]23C)C1 | – | -34.7%
33 | Cc1cc(C(=O)N2CCN(c3cccc(Cl)c3)CC2)n(-c2ccccc2)n1 | – | 14.1%
34 | O=C(Nc1cc(C(F)(F)F)cc(C(F)(F)F)c1)c1cc(Cl)ccc1O | 2.33 µM (active) | –
35 | CC[C@H]1CN2CCc3cc(OC)c(OC)cc3[C@H]2C[C@@H]1C[C@@H]1NCCc2cc(OC)c(OC)cc21 | – | -24.5%
36 | Cc1cn(-c2cc(NC(=O)c3ccc(C)c(Nc4nccc(-c5cccnc5)n4)c3)cc(C(F)(F)F)c2)cn1 | – | 17.6%
37 | CN(C)CC(C)(C)CNc1nn2c(-c3ccccc3)nnc2cc1C1CCC1 | – | -5.18%
38 | COC(=O)[C@]12CCC(C)(C)C[C@@H]1[C@@H]1C(=O)C=C3[C@@]4(C)C=C(C#N)C(=O)C(C)(C)[C@@H]4CC[C@@]3(C)[C@]1(C)CC2 | 7.37 µM (active) | –
39 | COc1cccc2c(NCc3ccccc3)nc(-n3c(N)nc4ccccc43)nc12 | 9.27 µM (active) | –
40 | CNC(=O)c1ccc(N2C(=S)N(c3cnc(C#N)c(C(F)(F)F)c3)C(=O)C23CCC3)cc1F | – | 6.97%
